80 molecules from PubChem BioAssay (NCI) can be followed below.

This assay has as its system MDA-MB-468 breast. Put plainly: NCI-60 one-dose screen, 48 h (100 = growth as untreated, 0 = no growth, -100 = all killed). As to conditions: 10 µM unless noted.

Several values for one entry are separate records, joined by “and”; a condition that tells them apart may be missing. Equal entries are not always repeated. About 83,000 compounds went through this panel and 20% of them were active in at least one assay; those are over-represented in the sample as a whole.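 Single-concentration screen, 48 h exposure, 96-well plates. Endpoint: percent growth. Below 10 = active.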 Activity calls are given as the source filed them.

For the molecule `CC[C@]1(O)C[C@@H]2CN(CCc3c([nH]c4ccccc34)[C@@](C(=O)OC)(c3cc4c(cc3OC)N(C)[C@H]3[C@@](O)(C(N)=O)[C@H](O)[C@]5(CC)[C@@H]6C[C@@H]6CN6CC[C@]43[C@@H]65)C2)C1`, the growth was 43.8% (inactive).
The value for `CC(=O)Nc1ccc(OC(=O)c2ccccc2O)cc1` was 117% (inactive); that for `CC[C@@]1(OC(=O)CN(C)C)C(=O)OCc2c1cc1n(c2=O)Cc2cc3c(N)cccc3nc2-1` was -66.4% (active).
Next, `NC1(C(=O)N[C@@H](CCO)c2ccc(Cl)cc2)CCN(c2ncnc3[nH]ccc23)CC1`: 4.8% (active); `Cc1cc(Cl)ccc1Nc1nc(C(F)(F)F)ccc1C(=O)N/N=C/c1ccccc1Cl`: 6.05% (active); `Nc1nc(C(=O)N/N=C/c2ccc(F)cc2)nn1-c1ccc(S(N)(=O)=O)cc1`: 102% (inactive).
The value for `COc1c(B(O)O)cccc1-c1nc2ccc3[nH]ncc3c2c2c1C1CCC2C1` (stereo not given) was 89.9% (inactive).
With `CC1(C(=O)O)NC(C(=O)O)Cc2c1[nH]c1ccccc21` (stereo not given), the growth is 113% (inactive).
Next, `NC(=O)c1c(NC(=O)c2ccccc2C(F)(F)F)sc2c1CCC(=O)C2`: 14.9% (inactive); `COc1cc(C(C)n2cc(-c3ccccc3)nn2)ccc1OC1CCCCC1` (stereo not given): 8.89% (active).
Next, `CCN(CC)CCNc1cc(-c2cccc(OC(F)(F)F)c2)nc2ccc(N3CCCC3)cc12`: 28.6% (inactive) and -38.3% (active) and 0.911% (active); `O=[N+]([O-])c1ccc(-c2cc3c(Nc4ccc(Cl)c(C(F)(F)F)c4)ncnc3s2)cc1`: -10.2% (active).
On to `NC(=O)c1ccc[n+](Cc2ccc(Cl)cc2Cl)c1`, for which the growth was 101% (inactive).
Next, `O=C(N/N=C/c1cc2ccccc2c2ccccc12)c1cc(O)c(O)c(O)c1`: 64.9% (inactive).
The value for `Nc1nnc2cc(Cl)ccc2n1` was 101% (inactive).
The value for `Cc1ccccc1SSc1ccccc1C` was 68.4% (inactive).
For the molecule `c1cc2[nH]ncc2cc1-c1nc2ccc3[nH]ncc3c2c2c1CCC2`, the growth is 3.92% (active).
The value for `Nc1cc(-c2cccc(OC(F)(F)F)c2)nc2ccc(N3CCCC3)cc12` was -10.7% (active) and -15.9% (active) and -23.5% (active); that for `COC(=O)CCCCCCN=Cc1c(O)c(O)c(C(C)C)c2cc(C)c(-c3c(C)cc4c(C(C)C)c(O)c(O)c(C=NCCCCCCC(=O)OC)c4c3O)c(O)c12` was 47.1% (inactive); that for `COc1cc2nc(Cl)nc(NCCO)c2cc1OC` was 99.2% (inactive).
The value for `CCN(CC)CCOc1nc2cc(OC)c(OC)cc2c2c1-c1ccc(OC)cc1C2=O` was 84% (inactive); that for `COc1cc(CSc2nc3ccc(Cl)cc3c(=O)n2Cc2ccccc2)cc(OC)c1OC` was -13.1% (active); that for `O=C1/C(=C/c2ccc([N+](=O)[O-])s2)Oc2ccc(Br)cc21` was -40.2% (active).
The value for `CC(C)(C)c1cc(-c2nc3ccc(N4CCN(S(C)(=O)=O)CC4)cc3[nH]2)cc(C(C)(C)C)c1O` was 96.1% (inactive); that for `COc1cnc2c(c1)C(=O)c1c-2n(CCCN2CCOCC2)c(=O)c2cc(F)ccc12` was -50.1% (active); that for `C/C(=N\Nc1cc(C)c2ccccc2n1)c1ccccn1` was -63.2% (active).
As for `COc1ccc(/C=C(\C#N)n2nnc3ccccc32)cc1`, the growth was 4.67% (active).
Next, `COc1cc(-c2cc3ncccc3c3nc(N)c4cccnc4c23)cc(OC)c1OC`: -3.2% (active); `O=C(/C=C/c1cccc(B(O)O)c1)c1cccc(B(O)O)c1`: -84.9% (active).
Next, `O=C(CCCCCCCC(=O)N1CCCCC1)N1CCCCC1`: 105% (inactive); `C=CC(COC(c1ccccc1)(c1ccccc1)c1ccccc1)N(CC)CC` (stereo not given): 14.5% (inactive); `CN(C)c1ccc([C@@H](C(=O)Nc2cccc([N+](=O)[O-])c2)N(C(=O)c2cc3ccccc3[nH]2)c2cccc([N+](=O)[O-])c2)cc1`: 97.8% (inactive).
The value for `Cc1ccc2c(n1)C(=O)C(Oc1ccc(F)cc1)=CC2=O` was 87.7% (inactive); that for `O=C1c2cc(Cl)ccc2-c2c(O)cc(Cl)cc21` was 48.6% (inactive).
For the molecule `Nc1ccc(C(OC(=O)c2cc3ccccc3c(Cc3c(O)c(C(=O)OC(c4ccc(N)cc4)(c4ccc(N)cc4)c4ccc(N)cc4)cc4ccccc34)c2O)(c2ccc(N)cc2)c2ccc(N)cc2)cc1`, the growth was -23% (active).
Next, `O=C1/C(=C/c2ccccc2)Oc2ccc(O)c(I)c21`: 104% (inactive).
Next, `CCC#CC[C@H]1C/C=C2/C(=O)C=C[C@@H]2C/C=C\CCCC(=O)O1`: -3.46% (active).
Next, `O=C(c1ccc(Cl)cc1Cl)N1CCOCC1`: 99.5% (inactive).
For `CN[C@@H]1C[C@H]2O[C@@](C)([C@@H]1OC)n1c3ccccc3c3c4c(c5c6ccccc6n2c5c31)C(=O)N[C@H]4O`, the growth is -56.3% (active).
In the case of `C#Cc1cccc(Nc2ncnc3cc(OC)c(OCCCCCCC(=O)NO)cc23)c1`, the growth was -44.4% (active).
For `CC(C)C1=NOC(=O)C1=Cc1cn(-c2ccccc2)nc1-c1ccc(F)cc1`, the growth is 73.4% (inactive).
The value for `Cn1c2c(c(=O)[nH]c1=O)NC1=C(C(=O)c3ccccc31)C1(C=C(O)c3ccccc31)N2` (stereo not given) was 100% (inactive); that for `CCCCC(O)Cn1ncc(C(=O)OCC)c1NC(=O)NCc1ccccc1C(F)(F)F` (stereo not given) was 98.7% (inactive).
Next, `Cc1ccc(/C=C/c2c(C(=O)/C=C/c3ccccc3)c(C)nc3ccccc23)cc1`: 38.1% (inactive); `O=c1oc2ccc(F)cc2c(=O)n1-c1ccc(Br)cc1F`: 0.698% (active); `Cc1cc(O)cc2c1[C@H]1CC[C@]3(C)[C@@H](O)CC[C@H]3[C@@H]1C=C2`: 96.8% (inactive).
The value for `CCc1nnc(CNc2ccc(Cl)cc2)o1` was 114% (inactive); that for `Cc1ccc2c(n1)C(=O)C(Cl)=C(Nc1ccc(C(F)(F)F)cc1)C2=O` was -48.5% (active).
In the case of `Fc1ccc(Nc2ncnc3ccc(-c4cnc5[nH]ccc5c4)cc23)cc1Cl`, the growth is -29.7% (active).
For `C=C(C)[C@@H]1CC[C@]2(c3nnc(-c4ccncc4)o3)CC[C@]3(C)[C@H](CC[C@@H]4[C@@]5(C)CCC(=O)NC(C)(C)[C@@H]5CC[C@]43C)[C@@H]12`, the growth is 92.7% (inactive).
For `O=C(CN1C(=O)S/C(=C\c2ccccc2)C1=O)Nc1ncc(Cc2ccccc2Cl)s1`, the growth is 115% (inactive).
Next, `CCCCCCCCNc1cccc2c1C(=O)c1ccccc1C2=O`: 95.4% (inactive).
For the molecule `CCNC(=O)N1CCc2cc(OC)c(OCCc3ccc(OC)cc3)cc2C1c1ccc(Cl)cc1C` (stereo not given), the growth is -1.44% (active).
Next, `COc1nc2c(c(=O)n1C)CN(c1ccccc1)C(=O)CN2C`: 4.41% [100 µM] (active); `C=C1C(=O)O[C@H]2[C@H]1CC/C(CNC(=O)c1cc3ccccc3[nH]1)=C\CC[C@@]1(C)O[C@@H]21`: -61.7% (active); `FC(F)(F)c1cc(CNc2nc(Cl)ncc2Br)cc(C(F)(F)F)c1`: 64.7% (inactive).
Next, `CCOC(=O)C(=CNc1ccccc1[N+](=O)[O-])C(=O)OCC`: 86% (inactive); `C=CC1(C)C(O[Si](C)(C)C(C)(C)C)CC2C3OC(=O)NC31c1cccc3c1[C@H](C(=O)N3C)C2(C)C` (stereo not given in full): 31.3% (inactive).
The value for `O=c1cc(-c2nccc3c2[nH]c2ccccc23)c2cc(Cl)ccc2o1` was 2.37% (active); that for `CNC(=O)c1cc(Oc2cccc3nc(Nc4ccc(Cl)c(F)c4)ccc23)ccn1` was 51.3% (inactive); that for `N#CCCOc1ccccc1` was 114% (inactive).
With `O=C(NCCNc1cc(-c2cn(-c3ccccc3)nc2-c2cccc(O)c2)ccn1)Nc1ccc(Cl)c(C(F)(F)F)c1`, the growth was 17.5% (inactive).
Next, `COC(=O)c1cc(Cl)cc([N+](=O)[O-])c1O`: 95.3% (inactive); `O=c1cc(-c2cccnc2)oc2c1ccc1ccccc12`: 65% (inactive); `COc1cccc(NC(=O)NCCNc2nccc(-c3c(-c4ccc(F)cc4)nc4sccn34)n2)c1`: 94.3% (inactive).
Next, `C=CCOC(=O)C1=C(C)NC2=C(C(=O)CC(C)(C)C2)C1c1ccc(OC)cc1` (stereo not given): 110% (inactive); `COc1nc2c(cc1S(=O)(=O)c1ccccc1)CCc1c-2cnn1-c1cccc(Cl)c1`: 60% (inactive).
In the case of `C=CCn1c(SCC(=O)Nc2ccc(C(=O)/C=C/c3ccc(C)cc3)cc2)nnc1-c1c[nH]c2ccccc12`, the growth is 85.3% (inactive).
The value for `COC(=O)CCCCCn1c2ccccc2c2c3c(c4c5ccccc5[nH]c4c21)C(=O)N(O)C3=O` was 45.3% (inactive).
Next, `C[C@H]1[C@H](C)CC[C@]2(C(=O)N3CCN(C)CC3)CC[C@]3(C)C(=CC[C@@H]4[C@@]5(C)C/C(=C/c6ccco6)C(=O)C(C)(C)[C@@H]5CC[C@]43C)[C@H]12`: 19.2% [100 µM] (inactive).
The value for `Cc1cc(NC(=O)CSCC(=O)O)no1` was 114% (inactive).
Turning to `CCCCCCCCCCCCCCCCCC1=NCCN1CS(=O)(=O)O`, the growth was 99.2% (inactive).
Next, `FC(F)c1nc2ccccc2n1-c1nc(N2CCOCC2)nc(N2CCOCC2)n1`: -43.2% (active).
With `O=C(Oc1ccc2c(c1)sc1nc(-c3ccccc3)[nH]c(=O)c12)C(F)(F)F`, the growth was 37.9% (inactive).
The value for `CCOC(=O)c1nn(-c2ccc(S(N)(=O)=O)cc2)c2nc(C)cc(=O)n12` was 99% (inactive).
Regarding `COc1ccc(C(=S)N2CCN(c3ccc(Cl)cc3)CC2)cc1`, the growth is 102% (inactive).
In the case of `COc1ccc(OC)c(NC2=C(Cl)C(=O)C(C)=C(C)C2=O)c1`, the growth is -31.6% (active).
The value for `CN(C)c1ccc(/C=N/Nc2nc(N/N=C/c3ccc(N(C)C)cc3)nc(N3CCCCC3)n2)cc1` was 36.3% (inactive); that for `C=CCn1c(SCC(=O)Nc2ccc(C(=O)/C=C/c3cc4cc(OC)ccc4nc3Cl)cc2)nnc1-c1ccc(Br)cc1` was 85.7% (inactive).
The value for `C[C@]12CC[C@@H]3c4cc(O)c(O)cc4CC[C@H]3[C@@H]1CC[C@@H]2O` was 72.1% (inactive).
